Source: PubChem BioAssay (NCI)
About 83,000 compounds went through this panel and 20% of them were active in at least one assay; those are over-represented in the sample as a whole.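 Interpretation: 100, growth as untreated; towards 0, rising growth inhibition; 0, no net growth; 0 to -100, cell death. Compounds scoring below 10 were considered active.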 Calls of active or inactive are those of the source.

What follows are compounds tested on MDA-MB-468 breast (assay: NCI-60 one-dose screen, 48 h (100 = growth as untreated, 0 = no growth, -100 = all killed)). Settings: 10 µM unless noted.

Row | Compound | growth
1 | Cc1cc(C(=O)Nc2sc3c(c2C(N)=O)CCC(=O)C3)ccc1OCCN1CCCCC1 | 112% (inactive)
2 | O=S(=O)(NCCCNc1cc(-c2cn(-c3ccccc3)nc2-c2cccc(O)c2)ccn1)c1ccccc1 | 4.3% (active)
3 | Nc1c(C(=O)Nc2ccc(Cl)cc2)sc2nc(-c3cnccn3)cc(-c3cccs3)c12 | 82% (inactive)
4 | C#C[C@]1(O)CC[C@H]2[C@@H]3CC=C4c5sc(Nc6ccc(C)cn6)nc5CC[C@]4(C)[C@H]3CC[C@@]21C | -23.1% (active)
5 | Nc1c(C(=O)Nc2ccccc2)sc2nc3c(cc12)CCCCCC3 | -25% (active)
6 | C[C@@H]1NC(=O)[C@H](Cc2ccccc2)N(Cc2cccnc2)C1=O | 108% (inactive)
7 | COc1nc(N(C)O)nc(N(C)O)n1 | 29.4% (inactive)
8 | Cc1ccccc1NC(=O)c1sc2nc(C)c(C(C)O)cc2c1N (stereo not given) | 39.5% (inactive)
9 | CCCn1cc2c(=O)nc3sc(Cc4ccccc4)c(C)n3c2n1 | 111% (inactive)
10 | CCN(CC)CCOc1ccc2ccc(=O)oc2c1 | 86% (inactive)
11 | NC(=O)N/N=C\c1ccco1 | 119% (inactive)
12 | CCCCCCCCCCCCCCCCCC1=NCCN1CCOC1=C(Cl)C(=O)c2ccccc2C1=O | -50.1% (active)
13 | C/C(=N\O)c1ccc(NC(=O)CSc2nnc(-c3cc(-c4ccc(S(C)(=O)=O)cc4)nc4ccccc34)n2-c2ccccc2)cc1 | 92.6% (inactive)
14 | COc1ccc(-c2nc(Nc3cc(C)[nH]n3)c3ccccc3n2)cc1 | 47.3% (inactive)
15 | CCN1CCN(CCNc2nccc(-c3c(-c4ccc(F)c(O)c4)nc4occn34)n2)S1(=O)=O | 23.5% (inactive)
16 | COc1ccc(NC(=O)c2ccccc2-c2ccccc2)c(C(N)=O)c1 | 27.3% (inactive)
17 | O=C(COc1ccc(/C=C2\C(=O)Nc3ccc(F)cc32)cc1)Nc1ccccc1 | 98.5% (inactive)
18 | CCCn1cnc2c1c(=O)n(CCCCC(C)=O)c(=O)n2C | 107% (inactive)
19 | Cc1ccc(C(=O)Nc2ccc(Cl)cc2C(=O)NCc2ccccc2)cc1 | 83% (inactive)
20 | Cc1cc2c(c(C)n1)CN(C(=O)Nc1nc(-c3cncs3)ccc1N)C2 | 110% (inactive)
21 | NCCNc1nc(-c2ccccc2)nc2nc(-c3ccccc3)oc12 | 18.9% (inactive)
22 | O=c1oc2ccccc2cc1-c1csc(N/N=C/c2cc3ccccc3nc2Cl)n1 | 105% (inactive)
23 | Cc1cc2cc3c(=O)[nH]c(=O)cc-3n(CC(O)C(O)C(O)CO)c2cc1C (stereo not given) | 122% (inactive)
24 | O=C(N/N=C\c1ccc(Cl)cc1)C(=O)N/N=C\c1ccc(Cl)cc1 | 124% (inactive)
25 | CC(C)c1nc2ccccc2n1CC(=O)N/N=C/c1cccc(O)c1 | 98.4% (inactive)
